Here are results for four molecules from ChEMBL document CHEMBL1961873, “Compounds: GSK PKIS; Assays: Nanosyn kinase panel” (2012).

For test [1], the target named is T1, Mitogen-activated protein kinase 12 (Homo sapiens) (UniProt P53778).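 Note: values are averaged p38gamma kinase inhibition readings, compounds tested at 1 µM.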
T1 sequence (whole entry): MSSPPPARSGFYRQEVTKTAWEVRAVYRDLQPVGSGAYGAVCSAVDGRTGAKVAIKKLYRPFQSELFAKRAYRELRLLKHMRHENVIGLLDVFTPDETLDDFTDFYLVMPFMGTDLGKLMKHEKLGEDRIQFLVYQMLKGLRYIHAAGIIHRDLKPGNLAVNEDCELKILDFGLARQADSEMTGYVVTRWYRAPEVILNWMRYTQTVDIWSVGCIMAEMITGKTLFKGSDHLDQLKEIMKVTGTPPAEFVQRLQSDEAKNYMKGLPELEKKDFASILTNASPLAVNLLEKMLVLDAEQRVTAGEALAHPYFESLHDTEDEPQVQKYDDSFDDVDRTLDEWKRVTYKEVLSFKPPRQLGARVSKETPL
To be noted: at 1 µM.

In test [2] the target is SRSF protein kinase 1 (Homo sapiens) (UniProt Q96SB4). To be noted: at 0.1 µM.
SRSF protein kinase 1 (Homo sapiens), sequence (Q96SB4 whole entry): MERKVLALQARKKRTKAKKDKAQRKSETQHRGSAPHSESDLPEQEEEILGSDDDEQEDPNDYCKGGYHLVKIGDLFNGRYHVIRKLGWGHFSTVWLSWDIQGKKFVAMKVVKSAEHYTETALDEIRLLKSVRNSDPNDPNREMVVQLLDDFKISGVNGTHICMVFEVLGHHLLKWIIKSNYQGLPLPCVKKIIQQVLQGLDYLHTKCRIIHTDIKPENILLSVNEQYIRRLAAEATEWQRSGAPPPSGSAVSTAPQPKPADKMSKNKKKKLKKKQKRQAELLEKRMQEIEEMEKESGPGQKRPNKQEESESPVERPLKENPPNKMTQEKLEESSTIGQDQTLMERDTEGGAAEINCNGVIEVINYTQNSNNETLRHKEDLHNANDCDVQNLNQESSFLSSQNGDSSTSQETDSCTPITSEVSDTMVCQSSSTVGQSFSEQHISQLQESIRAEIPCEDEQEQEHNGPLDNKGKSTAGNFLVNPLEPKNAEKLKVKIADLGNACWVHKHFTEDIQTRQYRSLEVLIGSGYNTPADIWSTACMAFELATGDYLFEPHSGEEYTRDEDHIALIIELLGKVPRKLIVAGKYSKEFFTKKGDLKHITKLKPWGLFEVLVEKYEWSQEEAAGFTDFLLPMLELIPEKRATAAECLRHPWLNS
Test [3] has the same target. To be noted: at 1 µM.
Test [4] addresses Phosphatidylinositol 4,5-bisphosphate 3-kinase catalytic subunit alpha isoform (Homo sapiens) (UniProt P42336). To be noted: at 0.1 µM.
Test [5] shares this target. To be noted: at 1 µM.
In test [6] the target is T2, Phosphatidylinositol 4,5-bisphosphate 3-kinase catalytic subunit delta isoform (Homo sapiens) (UniProt O00329).
T2 sequence (whole entry): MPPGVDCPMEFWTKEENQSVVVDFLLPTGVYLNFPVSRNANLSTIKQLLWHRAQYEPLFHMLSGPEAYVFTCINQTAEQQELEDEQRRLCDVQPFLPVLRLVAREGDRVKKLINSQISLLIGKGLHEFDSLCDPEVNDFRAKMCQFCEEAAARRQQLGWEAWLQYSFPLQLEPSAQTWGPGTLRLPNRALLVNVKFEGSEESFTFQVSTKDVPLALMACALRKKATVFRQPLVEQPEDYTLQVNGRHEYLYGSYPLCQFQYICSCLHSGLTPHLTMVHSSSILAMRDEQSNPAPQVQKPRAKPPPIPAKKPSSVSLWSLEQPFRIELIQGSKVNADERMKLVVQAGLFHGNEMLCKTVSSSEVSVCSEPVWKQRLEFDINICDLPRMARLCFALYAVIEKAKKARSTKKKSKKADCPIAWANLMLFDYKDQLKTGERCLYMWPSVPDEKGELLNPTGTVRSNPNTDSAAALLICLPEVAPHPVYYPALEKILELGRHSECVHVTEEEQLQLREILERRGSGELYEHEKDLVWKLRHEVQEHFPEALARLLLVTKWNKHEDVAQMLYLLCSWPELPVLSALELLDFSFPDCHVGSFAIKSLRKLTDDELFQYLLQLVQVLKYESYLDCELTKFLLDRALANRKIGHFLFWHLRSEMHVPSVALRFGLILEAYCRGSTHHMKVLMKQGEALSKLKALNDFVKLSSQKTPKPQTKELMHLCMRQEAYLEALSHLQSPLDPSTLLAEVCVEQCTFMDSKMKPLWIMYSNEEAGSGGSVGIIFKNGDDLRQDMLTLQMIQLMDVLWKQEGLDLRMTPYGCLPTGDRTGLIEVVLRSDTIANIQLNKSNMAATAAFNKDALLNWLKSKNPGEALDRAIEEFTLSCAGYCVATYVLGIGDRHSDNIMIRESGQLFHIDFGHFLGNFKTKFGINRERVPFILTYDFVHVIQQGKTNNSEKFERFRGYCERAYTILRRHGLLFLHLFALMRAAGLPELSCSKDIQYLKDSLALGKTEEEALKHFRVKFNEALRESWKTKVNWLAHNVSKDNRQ
To be noted: at 0.1 µM.

The target in test [7] is T2, Phosphatidylinositol 4,5-bisphosphate 3-kinase catalytic subunit delta isoform (Homo sapiens). To be noted: at 1 µM.
In test [8] the target is Phosphatidylinositol 4-kinase beta (Homo sapiens) (UniProt Q9UBF8). To be noted: at 0.1 µM.
Phosphatidylinositol 4-kinase beta (Homo sapiens), sequence (Q9UBF8 2-816 limits assumed): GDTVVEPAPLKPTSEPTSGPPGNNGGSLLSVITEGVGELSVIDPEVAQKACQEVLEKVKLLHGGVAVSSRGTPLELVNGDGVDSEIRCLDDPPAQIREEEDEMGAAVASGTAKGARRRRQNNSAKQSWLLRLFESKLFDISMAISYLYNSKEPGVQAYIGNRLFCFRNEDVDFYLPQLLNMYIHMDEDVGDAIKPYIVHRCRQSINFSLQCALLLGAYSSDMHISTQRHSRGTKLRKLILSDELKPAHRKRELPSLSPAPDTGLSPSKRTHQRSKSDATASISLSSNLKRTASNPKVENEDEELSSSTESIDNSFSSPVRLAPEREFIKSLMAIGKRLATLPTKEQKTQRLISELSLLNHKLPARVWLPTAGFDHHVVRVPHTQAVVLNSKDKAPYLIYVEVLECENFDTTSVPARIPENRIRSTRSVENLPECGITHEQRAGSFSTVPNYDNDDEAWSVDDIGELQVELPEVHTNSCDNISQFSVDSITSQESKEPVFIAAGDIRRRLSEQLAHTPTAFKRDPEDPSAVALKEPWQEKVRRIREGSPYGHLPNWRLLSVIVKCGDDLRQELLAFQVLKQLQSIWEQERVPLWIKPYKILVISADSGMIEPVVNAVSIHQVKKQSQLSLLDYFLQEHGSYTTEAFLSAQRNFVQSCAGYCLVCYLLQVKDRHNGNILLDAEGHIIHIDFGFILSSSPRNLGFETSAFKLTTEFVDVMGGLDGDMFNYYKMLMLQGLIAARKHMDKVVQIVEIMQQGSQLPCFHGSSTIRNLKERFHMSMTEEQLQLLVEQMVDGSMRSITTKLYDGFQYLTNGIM
For test [9] the target is unchanged. To be noted: at 1 µM.
In test [10] the target is Sphingosine kinase 1 (Homo sapiens) (UniProt Q9NYA1). To be noted: at 0.1 µM.
Sphingosine kinase 1 (Homo sapiens), sequence (Q9NYA1 whole entry): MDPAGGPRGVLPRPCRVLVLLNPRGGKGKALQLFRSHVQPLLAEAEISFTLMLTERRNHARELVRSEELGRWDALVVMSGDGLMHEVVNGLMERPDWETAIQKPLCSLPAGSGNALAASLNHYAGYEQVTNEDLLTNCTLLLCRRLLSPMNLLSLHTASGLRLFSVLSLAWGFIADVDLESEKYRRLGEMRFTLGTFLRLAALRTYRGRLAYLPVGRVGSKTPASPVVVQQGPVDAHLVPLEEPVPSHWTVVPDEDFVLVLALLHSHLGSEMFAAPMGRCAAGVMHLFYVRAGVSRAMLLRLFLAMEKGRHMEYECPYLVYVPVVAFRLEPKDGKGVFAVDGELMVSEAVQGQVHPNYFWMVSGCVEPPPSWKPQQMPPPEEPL
Test [11] has the same target. To be noted: at 1 µM.
In test [12] the target is T3, Sphingosine kinase 2 (Homo sapiens) (UniProt Q9NRA0).
T3 sequence (whole entry): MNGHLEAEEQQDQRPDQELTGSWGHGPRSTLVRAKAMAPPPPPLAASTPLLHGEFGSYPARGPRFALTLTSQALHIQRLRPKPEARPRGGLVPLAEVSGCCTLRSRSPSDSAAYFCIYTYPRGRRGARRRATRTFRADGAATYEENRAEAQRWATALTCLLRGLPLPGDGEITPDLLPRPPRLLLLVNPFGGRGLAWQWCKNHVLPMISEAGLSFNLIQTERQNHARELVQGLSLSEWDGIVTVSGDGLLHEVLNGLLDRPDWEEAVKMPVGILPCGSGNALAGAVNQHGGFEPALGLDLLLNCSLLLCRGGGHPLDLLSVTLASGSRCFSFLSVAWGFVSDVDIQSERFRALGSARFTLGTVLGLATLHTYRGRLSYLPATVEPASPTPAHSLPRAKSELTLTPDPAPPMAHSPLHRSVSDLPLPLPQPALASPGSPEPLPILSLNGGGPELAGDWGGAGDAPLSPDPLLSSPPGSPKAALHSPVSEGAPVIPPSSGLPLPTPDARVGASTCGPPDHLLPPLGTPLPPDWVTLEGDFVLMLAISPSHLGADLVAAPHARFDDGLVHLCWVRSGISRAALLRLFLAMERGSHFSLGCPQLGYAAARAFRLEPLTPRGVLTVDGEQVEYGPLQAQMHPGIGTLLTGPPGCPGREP
To be noted: at 0.1 µM.

Test [13] addresses T3, Sphingosine kinase 2 (Homo sapiens). To be noted: at 1 µM.
Test [14] addresses Casein kinase II subunit alpha (Homo sapiens) (UniProt P68400). To be noted: at 0.1 µM.
Test [15] has the same target. To be noted: at 1 µM.
The target of test [16] is T4, Inhibitor of nuclear factor kappa-B kinase subunit alpha (Homo sapiens) (UniProt O15111).
T4 sequence (whole entry): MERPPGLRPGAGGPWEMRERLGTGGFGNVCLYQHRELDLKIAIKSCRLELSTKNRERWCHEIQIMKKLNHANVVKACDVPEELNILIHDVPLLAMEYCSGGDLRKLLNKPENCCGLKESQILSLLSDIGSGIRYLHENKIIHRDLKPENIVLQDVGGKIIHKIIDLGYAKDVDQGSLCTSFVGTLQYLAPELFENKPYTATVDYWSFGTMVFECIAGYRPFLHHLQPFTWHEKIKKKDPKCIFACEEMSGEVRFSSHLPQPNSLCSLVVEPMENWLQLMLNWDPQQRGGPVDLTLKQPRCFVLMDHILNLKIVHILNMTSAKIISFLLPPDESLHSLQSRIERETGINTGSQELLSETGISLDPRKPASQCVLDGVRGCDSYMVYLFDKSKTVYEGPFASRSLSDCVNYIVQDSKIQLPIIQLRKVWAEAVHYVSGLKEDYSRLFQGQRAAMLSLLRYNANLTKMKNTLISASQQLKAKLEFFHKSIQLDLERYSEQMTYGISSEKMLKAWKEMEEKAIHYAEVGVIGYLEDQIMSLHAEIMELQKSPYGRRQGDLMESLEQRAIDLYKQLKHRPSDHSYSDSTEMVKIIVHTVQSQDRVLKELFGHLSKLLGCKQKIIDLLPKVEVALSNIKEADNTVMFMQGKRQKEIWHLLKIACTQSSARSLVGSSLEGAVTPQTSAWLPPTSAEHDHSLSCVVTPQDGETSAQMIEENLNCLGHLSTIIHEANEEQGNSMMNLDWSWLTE
To be noted: at 0.1 µM.

In test [17] the target is T4, Inhibitor of nuclear factor kappa-B kinase subunit alpha (Homo sapiens). To be noted: at 1 µM.
Test [18] deals with T5, Inhibitor of nuclear factor kappa-B kinase subunit beta (Homo sapiens) (UniProt O14920).
T5 sequence (whole entry): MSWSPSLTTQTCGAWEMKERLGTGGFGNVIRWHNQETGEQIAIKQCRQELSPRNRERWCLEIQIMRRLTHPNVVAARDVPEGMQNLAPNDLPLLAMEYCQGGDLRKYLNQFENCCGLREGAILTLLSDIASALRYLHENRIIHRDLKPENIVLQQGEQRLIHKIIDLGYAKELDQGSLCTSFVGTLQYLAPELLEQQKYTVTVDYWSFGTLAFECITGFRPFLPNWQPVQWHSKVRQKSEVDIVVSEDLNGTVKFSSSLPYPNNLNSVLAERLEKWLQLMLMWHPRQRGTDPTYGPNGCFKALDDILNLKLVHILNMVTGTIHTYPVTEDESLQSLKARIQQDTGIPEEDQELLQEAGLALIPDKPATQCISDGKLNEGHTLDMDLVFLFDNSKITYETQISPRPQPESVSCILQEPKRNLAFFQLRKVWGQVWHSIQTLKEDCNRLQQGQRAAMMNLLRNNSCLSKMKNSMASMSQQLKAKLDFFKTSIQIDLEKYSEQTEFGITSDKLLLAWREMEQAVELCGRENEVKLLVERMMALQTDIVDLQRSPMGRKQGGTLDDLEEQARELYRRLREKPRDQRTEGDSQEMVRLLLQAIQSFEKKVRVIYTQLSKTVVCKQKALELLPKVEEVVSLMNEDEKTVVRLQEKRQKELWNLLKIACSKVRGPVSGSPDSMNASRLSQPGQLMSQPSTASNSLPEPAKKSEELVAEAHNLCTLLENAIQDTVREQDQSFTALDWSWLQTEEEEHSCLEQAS
To be noted: at 0.1 µM.

Test [19] has as its target T5, Inhibitor of nuclear factor kappa-B kinase subunit beta (Homo sapiens). To be noted: at 1 µM.
The target in test [20] is T6, Inhibitor of nuclear factor kappa-B kinase subunit epsilon (Homo sapiens) (UniProt Q14164).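 Note: mean inhibition of IKKε reported, from the GSK PKIS dataset.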
T6 sequence (whole entry): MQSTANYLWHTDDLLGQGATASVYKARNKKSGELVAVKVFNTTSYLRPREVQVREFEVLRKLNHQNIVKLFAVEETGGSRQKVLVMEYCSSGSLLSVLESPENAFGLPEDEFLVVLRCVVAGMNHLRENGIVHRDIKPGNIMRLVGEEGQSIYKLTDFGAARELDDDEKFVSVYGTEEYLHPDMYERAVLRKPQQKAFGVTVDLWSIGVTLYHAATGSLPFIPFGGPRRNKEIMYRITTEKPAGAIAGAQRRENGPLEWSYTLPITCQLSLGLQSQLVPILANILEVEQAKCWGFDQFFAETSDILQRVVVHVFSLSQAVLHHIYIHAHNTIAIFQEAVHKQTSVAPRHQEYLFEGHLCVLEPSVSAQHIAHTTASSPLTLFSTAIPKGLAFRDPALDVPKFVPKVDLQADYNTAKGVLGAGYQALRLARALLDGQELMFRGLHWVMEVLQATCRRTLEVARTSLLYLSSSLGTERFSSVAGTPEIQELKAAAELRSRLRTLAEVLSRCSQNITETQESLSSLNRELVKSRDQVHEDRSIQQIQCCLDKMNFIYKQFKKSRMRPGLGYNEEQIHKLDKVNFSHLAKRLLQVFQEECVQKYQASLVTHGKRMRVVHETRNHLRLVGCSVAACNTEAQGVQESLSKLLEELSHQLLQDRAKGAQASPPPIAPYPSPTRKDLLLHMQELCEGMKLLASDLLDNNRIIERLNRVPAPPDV
To be noted: at 0.1 µM.

Phosphatidylinositol 4,5-bisphosphate 3-kinase catalytic subunit alpha isoform (Homo sapiens), sequence (P42336 whole entry, canonical isoform): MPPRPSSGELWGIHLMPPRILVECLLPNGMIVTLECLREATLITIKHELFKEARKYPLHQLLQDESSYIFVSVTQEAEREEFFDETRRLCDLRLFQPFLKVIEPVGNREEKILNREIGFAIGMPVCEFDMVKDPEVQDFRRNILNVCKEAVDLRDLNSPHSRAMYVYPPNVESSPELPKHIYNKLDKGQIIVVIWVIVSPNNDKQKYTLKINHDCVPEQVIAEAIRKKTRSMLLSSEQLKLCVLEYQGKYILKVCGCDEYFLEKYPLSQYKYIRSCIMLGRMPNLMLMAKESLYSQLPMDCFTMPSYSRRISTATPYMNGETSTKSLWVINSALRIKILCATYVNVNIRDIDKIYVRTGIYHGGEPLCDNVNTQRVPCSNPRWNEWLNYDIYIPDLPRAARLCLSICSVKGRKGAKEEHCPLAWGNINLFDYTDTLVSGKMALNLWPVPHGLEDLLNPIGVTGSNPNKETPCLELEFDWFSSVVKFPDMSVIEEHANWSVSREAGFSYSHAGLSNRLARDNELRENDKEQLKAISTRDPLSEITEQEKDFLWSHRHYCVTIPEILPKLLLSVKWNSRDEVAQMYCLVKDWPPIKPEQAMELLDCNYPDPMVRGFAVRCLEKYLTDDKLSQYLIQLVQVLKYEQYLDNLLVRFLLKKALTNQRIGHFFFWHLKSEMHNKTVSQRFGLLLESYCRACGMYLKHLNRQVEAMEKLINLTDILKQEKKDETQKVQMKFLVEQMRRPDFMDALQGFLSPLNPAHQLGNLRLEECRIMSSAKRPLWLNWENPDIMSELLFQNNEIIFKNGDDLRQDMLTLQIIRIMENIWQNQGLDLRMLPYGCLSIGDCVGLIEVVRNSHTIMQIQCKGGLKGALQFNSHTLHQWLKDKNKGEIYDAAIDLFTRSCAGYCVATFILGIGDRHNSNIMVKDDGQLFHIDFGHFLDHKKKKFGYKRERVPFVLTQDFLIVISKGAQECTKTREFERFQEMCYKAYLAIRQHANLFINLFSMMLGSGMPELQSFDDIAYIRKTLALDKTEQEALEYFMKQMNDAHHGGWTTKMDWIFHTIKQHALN
Casein kinase II subunit alpha (Homo sapiens), sequence (P68400 whole entry, looked up): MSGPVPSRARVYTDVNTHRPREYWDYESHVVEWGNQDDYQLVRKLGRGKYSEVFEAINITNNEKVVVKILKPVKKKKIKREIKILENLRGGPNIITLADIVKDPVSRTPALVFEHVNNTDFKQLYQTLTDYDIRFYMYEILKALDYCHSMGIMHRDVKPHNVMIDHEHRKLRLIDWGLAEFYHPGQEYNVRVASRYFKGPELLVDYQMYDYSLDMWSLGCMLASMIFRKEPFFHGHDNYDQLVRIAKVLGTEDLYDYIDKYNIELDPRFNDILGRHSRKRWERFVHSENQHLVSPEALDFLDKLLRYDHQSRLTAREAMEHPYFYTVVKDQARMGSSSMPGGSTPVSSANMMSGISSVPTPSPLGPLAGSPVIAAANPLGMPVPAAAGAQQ

With `COc1cccc(-n2cnc3c(N/N=C/c4ccncc4)ncnc32)c1`, the inhibition in [1] is -1.27%; in [2] it was 1.41%; in test [3], 4.2%; in test [4] it was -0.19%; in test [5], -3.79%; in [6], -1.29%. Moreover, the inhibition in test [7] was -2.3%; in test [8], 5.84%; in [9] it was -1.85%; in test [10], -0.37%; in test [11], 0.02%; in [12], 0.58%. Besides, the inhibition in [13] is -0.25%; in test [14], 0.97%; in test [15], 10.8%; in [16], 0.84%; in test [17] it was -1.74%; in test [18] it was 1.12%. Besides, the values for the inhibition in test [19] and in [20] were 3.32% and 3.81%, respectively.
As to `CCc1cccc(CC)c1/C=C/c1cncc(C(=O)NC)c1`, the inhibition in test [1] is 1.19%; in test [2] it was -1.77%; in test [3], -2.98%; in [4], 1.54%; in test [5], 1.36%; in test [6] it was 4.84%. The inhibition in test [7] was 3.62%; in [8], -2.02%; in [9] it was -0.43%; in test [10] it was 0.93%; in test [11], -1.72%; in test [12], 0.98%. The inhibition was 1.95% in test [13]; -0.28% in test [14]; -1.26% in [15]; -2.82% in [16]; -5.51% in test [17]; 4.86% in test [18]. In addition, the inhibition in test [19] is 2.91%; in test [20], 1.34%.
Consider `Clc1ccc(CNc2nccc(-c3cnn4ncccc34)n2)cc1`, for which the inhibition is 1.18% in [1]; 0.9% in test [2]; 1.1% in [3]; -1.31% in [4]; 0.56% in [5]; -0.61% in test [6]. Besides, the inhibition in [7] is 1.79%; in [8], 2.18%; in [9], 1.28%; in test [10], -0.17%; in [11], 0.04%; in test [12], -0.11%. The inhibition in test [13] was -0.22%; in test [14], 2.95%; in [15], 17.9%; in [16] it was 1.91%; in test [17], 7.65%; in [18], 1%. In addition, the inhibition was 0.32% in [19] and 0.31% in test [20].
As for `C[C@@H](Oc1cc(-n2cnc3ccc(OC4CCN(C)CC4)cc32)sc1C(N)=O)c1ccccc1Cl`, the inhibition in test [1] was 5.86%; in test [2], -2.69%; in [3], -1.4%; in test [4] it was 5.06%; in test [5], 19.7%; in [6] it was 9.45%. Further, the inhibition in [7] was 62.5%; in [8], -3.18%; in [9] it was 3.72%; in [10], -2.98%; in test [11] it was -0.63%; in [12], -0.31%. Moreover, the inhibition was -1.96% in test [13]; 8.71% in test [14]; 7.82% in [15]; 6.24% in test [16]; 7.13% in test [17]; 7.4% in [18]. The inhibition in test [19] was determined as 4.96%; in [20] it was 5.46%.
